This is an account of results in PubChem BioAssay (NCI).

Structures are written as SMILES. About 83,000 compounds went through this panel and 20% of them were active in at least one assay; those are over-represented in the sample as a whole.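 Compound tested at a single concentration for 48 hours in 96-well plates; a percent growth value below 10 was scored as active.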 A number with no mark means an inactive call. Activity calls are given as the source filed them.

Common to all, as to assay: NCI-60 one-dose screen, 48 h (100 = growth as untreated, 0 = no growth, -100 = all killed)
One experiment deals with NCI-H226 lung. Particulars: 10 µM unless noted.
A further experiment relates to NCI-H322M lung. The note with it: 10 µM unless noted.
A further experiment has as its system COLO 205 colon. The note with it: 10 µM.
For the next experiment, the system named is MALME-3M melanoma. Particulars: 10 µM unless noted.
Another experiment deals with HT29 colon. The note with it: 10 µM unless noted.
The test system of a further experiment is PC-3 prostate. The note with it: 10 µM unless noted.
The test system of another experiment is SK-MEL-5 melanoma. Particulars: 10 µM unless noted.
The test system of another experiment is CAKI-1 renal. Particulars: 10 µM unless noted.
The test system of another experiment is CCRF-CEM leukemia. Particulars: 10 µM unless noted.
For another experiment, the system named is RPMI-8226 leukemia. The note with it: 10 µM unless noted.
The subject of another experiment is OVCAR-5 ovarian. The note with it: 10 µM unless noted.
In a further experiment the test system is IGROV1 ovarian. Particulars: 10 µM.
In a further experiment the test system is OVCAR-3 ovarian. Particulars: 10 µM unless noted.
Another experiment relates to MCF7 breast. The note with it: 10 µM unless noted.
The subject of a further experiment is SNB-75 CNS. The note with it: 10 µM unless noted.
The next experiment concerns EKVX NSCLC. The note with it: 10 µM unless noted.
The next experiment concerns HS 578T breast. The note with it: 10 µM unless noted.
The test system of another experiment is HOP-92 NSCLC. The note with it: 10 µM unless noted.

As for `O=S(=O)(Cl)c1ccccc1` (tested in a mixture with another compound), the growth in the experiment on NCI-H226 lung is 97.3%; in the experiment with NCI-H322M lung, 102%; with COLO 205 colon it was 105%; in the experiment on MALME-3M melanoma, 92.2%; in the experiment with HT29 colon, 101%; with PC-3 prostate, 103%. Also, the growth is 99.2% with SK-MEL-5 melanoma; 109% in the experiment on CAKI-1 renal; 114% in the experiment on CCRF-CEM leukemia; 96.6% with RPMI-8226 leukemia; 93.7% in the experiment on OVCAR-5 ovarian; 109% in the experiment with IGROV1 ovarian. For the same compound, the growth in the experiment with OVCAR-3 ovarian is 106%; in the experiment with MCF7 breast, 93.1%.
`Cc1ccc(C(=O)C2CN(C)CCC2(O)c2ccc(C)cc2)cc1` (stereo not drawn): the growth with NCI-H226 lung is 113%; in the experiment with NCI-H322M lung, 113%; with COLO 205 colon it was 131%; in the experiment with MALME-3M melanoma, 120%; in the experiment with SNB-75 CNS, 96%; in the experiment on PC-3 prostate, 108%. The growth was 114% in the experiment with SK-MEL-5 melanoma; 111% with EKVX NSCLC; 93.7% in the experiment on CAKI-1 renal; 99.9% with RPMI-8226 leukemia; 122% in the experiment with OVCAR-5 ovarian; 124% in the experiment on IGROV1 ovarian. Also, the growth was 119% in the experiment on OVCAR-3 ovarian and 98.1% in the experiment with MCF7 breast.
As for `CCN(CC)CCOc1c(C(C)C)cccc1C(C)C`, the growth in the experiment with NCI-H226 lung was 111%; in the experiment on NCI-H322M lung, 88.3%; in the experiment with MALME-3M melanoma, 107%; in the experiment with HT29 colon it was 95.4%; with SNB-75 CNS, 84.8%; in the experiment with PC-3 prostate, 101%. The growth in the experiment on SK-MEL-5 melanoma is 101%; in the experiment with EKVX NSCLC it was 96.5%; in the experiment with CAKI-1 renal, 89.8%; in the experiment with CCRF-CEM leukemia, 102%; with RPMI-8226 leukemia, 103%; with OVCAR-5 ovarian, 90.6%. Also, the growth in the experiment on IGROV1 ovarian was 101%; in the experiment on HS 578T breast, 110%; with MCF7 breast, 94.2%.
Take `CC1(C)N=C(N)N=C(N)N1c1ccc(CNC(=O)Nc2ccc(S(=O)(=O)F)c(Cl)c2)c(Cl)c1`: the growth with NCI-H226 lung was 83.8%; in the experiment with NCI-H322M lung, 46%; in the experiment on COLO 205 colon it was 37.1%; with MALME-3M melanoma, 54.5%; in the experiment with HT29 colon, 7.61% (active); in the experiment on SNB-75 CNS it was 69.2%. For the same compound, the growth in the experiment with PC-3 prostate was 4.03% (active); in the experiment on SK-MEL-5 melanoma it was 24.1%; with CCRF-CEM leukemia, 17.5%; with RPMI-8226 leukemia it was 27.6%; with OVCAR-5 ovarian, 26.4%; in the experiment on IGROV1 ovarian it was 30.6%. Further, the values for the growth in the experiment on OVCAR-3 ovarian and in the experiment on MCF7 breast were 48.9% and 1.42% (active), respectively.
`CC12CCC(=O)C=C1C(O)CC1C2CCC2(C)C(O)CCC12` (stereo not drawn): the growth in the experiment with NCI-H226 lung was 94.7%; in the experiment with NCI-H322M lung it was 98%; in the experiment with HOP-92 NSCLC, 103%; in the experiment with COLO 205 colon, 112%; in the experiment with MALME-3M melanoma, 95.9%; in the experiment on HT29 colon, 108%. Also, the growth is 95% in the experiment on PC-3 prostate; 98.6% in the experiment on SK-MEL-5 melanoma; 107% with EKVX NSCLC; 102% in the experiment with CAKI-1 renal; 103% with CCRF-CEM leukemia; 108% in the experiment on RPMI-8226 leukemia. For the same compound, the growth was 108% in the experiment on OVCAR-5 ovarian; 106% in the experiment on IGROV1 ovarian; 103% in the experiment with OVCAR-3 ovarian; 104% in the experiment on HS 578T breast; 97.1% in the experiment on MCF7 breast.
As to `Cc1cc(NC(=O)/C=C/c2ccc([N+](=O)[O-])cc2)ccc1S(=O)(=O)F`, the growth with NCI-H226 lung is 105%; with NCI-H322M lung, 84.8%; in the experiment on COLO 205 colon it was 102%; with MALME-3M melanoma it was 103%; in the experiment on HT29 colon it was 99.7%; in the experiment on SNB-75 CNS it was 106%. The growth is 98.9% in the experiment with PC-3 prostate; 100% with SK-MEL-5 melanoma; 114% in the experiment on CAKI-1 renal; 87% in the experiment on RPMI-8226 leukemia; 113% in the experiment with OVCAR-5 ovarian; 101% with IGROV1 ovarian. Also, the growth in the experiment with OVCAR-3 ovarian was 122%; in the experiment on MCF7 breast, 91.8%.
On to `O=S(=O)(F)c1ncnc2nc[nH]c12`, for which the growth in the experiment on NCI-H226 lung was 89.6%; with NCI-H322M lung, 97.9%; in the experiment with COLO 205 colon, 115%; in the experiment on MALME-3M melanoma, 100%; in the experiment on SNB-75 CNS it was 87.3%; in the experiment on PC-3 prostate, 93.7%. In addition, the growth with EKVX NSCLC was 103%; in the experiment with CAKI-1 renal it was 81.4%; with CCRF-CEM leukemia, 101%; in the experiment on IGROV1 ovarian, 103%; in the experiment on OVCAR-3 ovarian, 60.7%; in the experiment on HS 578T breast it was 77.1%. Further, in the experiment with MCF7 breast, the growth is 84.1%.
For `COc1ccc(-c2ccc(OC)c(OC)c2OC)cc1`, the growth in the experiment with NCI-H226 lung was 86.7%; in the experiment with NCI-H322M lung it was 36%; in the experiment on MALME-3M melanoma, 33.2%; in the experiment with HT29 colon, -4.61% (active); in the experiment with PC-3 prostate it was 18.3%; in the experiment on SK-MEL-5 melanoma, 15.3%. Besides, the growth is 52.4% in the experiment with EKVX NSCLC; 15.1% with CAKI-1 renal; 10.1% with CCRF-CEM leukemia; 58% in the experiment with OVCAR-5 ovarian; 37.1% in the experiment on IGROV1 ovarian; -25% (active) with OVCAR-3 ovarian. Moreover, in the experiment with MCF7 breast, the growth was 19.3%.
In the case of `O=C(Nc1ccc(S(=O)(=O)F)cc1)Oc1ccccc1`, the growth in the experiment on NCI-H226 lung was 99.5%; with NCI-H322M lung it was 94.8%; in the experiment on COLO 205 colon, 110%; with MALME-3M melanoma, 101%; in the experiment on SNB-75 CNS, 85.5%; with PC-3 prostate, 93.4%. In addition, the growth is 105% in the experiment on CAKI-1 renal, 88.1% in the experiment on CCRF-CEM leukemia, 92.3% in the experiment with RPMI-8226 leukemia and 91.6% in the experiment with MCF7 breast.
Take `CCCCN(CCCC)CC(O)c1ccccc1` (stereo not drawn): the growth in the experiment with NCI-H226 lung is 113%; in the experiment with NCI-H322M lung it was 105%; in the experiment on COLO 205 colon, 134%; in the experiment with HT29 colon it was 109%; in the experiment with SNB-75 CNS, 91.5%; in the experiment with PC-3 prostate, 111%. Also, the growth in the experiment with SK-MEL-5 melanoma is 118%; with EKVX NSCLC, 96.7%; with CAKI-1 renal it was 107%; in the experiment with CCRF-CEM leukemia it was 99.8%; in the experiment with RPMI-8226 leukemia, 113%; with OVCAR-5 ovarian, 93.6%. In addition, the growth in the experiment with IGROV1 ovarian was 115%; with OVCAR-3 ovarian it was 108%; with HS 578T breast, 97.5%.
Turning to `CCOC(=O)/C(C#N)=C/c1ccc(N(CCCl)CCCl)cc1`, the growth is 72.2% with NCI-H226 lung; 110% in the experiment on NCI-H322M lung; 112% with COLO 205 colon; 99.7% in the experiment on MALME-3M melanoma; 73.3% in the experiment with SNB-75 CNS; 69.7% in the experiment with PC-3 prostate. Moreover, the growth with SK-MEL-5 melanoma is 97.9%; in the experiment on CAKI-1 renal it was -9.24% (active); with RPMI-8226 leukemia it was 88.4%; in the experiment with OVCAR-5 ovarian it was 106%; in the experiment on IGROV1 ovarian it was 48.4%; with OVCAR-3 ovarian it was 108%. Besides, the results for the growth in the experiment with HS 578T breast and in the experiment with MCF7 breast were 103% and 71.9%, respectively.
